Publication PMC10726135, “HNF4α isoforms regulate the circadian balance between carbohydrate and lipid metabolism in the liver”
Over roughly 18,000 sequences, “log2 normalized intensity” has its median near 0.39; the highest 2% begin near 6.6. The list comes from a sample in which the highest values are over-represented; it also holds similar and randomly drawn sequences.

molecular target: T1, HNF4alpha2 (COS-7 nuclear extract) (Homo sapiens, UniProt P41235 1-474); test: protein-binding microarray; COS-7 nuclear extract on double-stranded Agilent 4x180k PBM; binding buffer, salt, pH and temperature not given in the material; high values mean tight binding; conditions: chain copies: 2; label: 3' end of strand 1 on the slide; dsDNA, one strand shown
T1 sequence: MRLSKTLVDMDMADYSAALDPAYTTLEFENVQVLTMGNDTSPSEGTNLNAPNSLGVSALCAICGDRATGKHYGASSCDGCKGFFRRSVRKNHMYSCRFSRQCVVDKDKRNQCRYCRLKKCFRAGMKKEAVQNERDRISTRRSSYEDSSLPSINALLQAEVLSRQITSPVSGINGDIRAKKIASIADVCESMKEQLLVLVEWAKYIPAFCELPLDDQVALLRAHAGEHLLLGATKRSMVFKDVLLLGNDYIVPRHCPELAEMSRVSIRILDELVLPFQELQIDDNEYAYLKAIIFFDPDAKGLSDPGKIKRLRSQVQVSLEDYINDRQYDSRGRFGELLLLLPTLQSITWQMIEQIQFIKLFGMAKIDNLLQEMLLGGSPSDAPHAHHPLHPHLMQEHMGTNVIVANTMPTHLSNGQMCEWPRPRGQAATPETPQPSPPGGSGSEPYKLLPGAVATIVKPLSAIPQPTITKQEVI
Procedure, shortened: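 A human HNF4α isoform was expressed in COS-7 cells by transient CaPO4 transfection, and nuclear extracts were prepared. These were applied to a custom Agilent SurePrint G3 4x180k array carrying ~44,000 test sequences in quadruplicate as double-stranded ~60-nt oligonucleotides, and an Agilent G2565CA scanner imaged bound HNF4α at 2-µm resolution. The background-corrected, normalized gProcessedSignal from Agilent software was used as the binding signal.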

Sequence | binding signal [log2 normalized intensity]
TAAAACCATGCAAATTGCTGACTTTCTGTGGCCTAGGGAGATTAGAGTATCGGTCGA | -0.773
TGGGGTCTCGCTGCTTCGGCCTTTGACCTCGCCTAGGGAGATTAGAGTATCGGTCGA | 7.94
GGCATGGGAAGCAGTGAGGGTGGGTTCAAAGCCTAGGGAGATTAGAGTATCGGTCGA | 0.803
CTGTGTCATCTGAACTCTGACCAACGCCTCGCCTAGGGAGATTAGAGTATCGGTCGA | 2.73
AACTCTCAGTTTGGCTCTTATGTCCCTCCTGCCTAGGGAGATTAGAGTATCGGTCGA | 1.35
GAGAAGTGAACTTTGCCCTCTCTTTCTGGAGCCTAGGGAGATTAGAGTATCGGTCGA | 7.55
TTTAAAAACTTATCTTGTGACCTTTGACTCGCCTAGGGAGATTAGAGTATCGGTCGA | 8.33
TGGTTTTATGGTGTCTTATCTTCCTCTGGCGCCTAGGGAGATTAGAGTATCGGTCGA | 1.96
TTGAGTTTGCTCTGCTACTAACTGCATGACGCCTAGGGAGATTAGAGTATCGGTCGA | -0.452
AGTAACCTGACCCCCAGTGGAATGTGCCCTGCCTAGGGAGATTAGAGTATCGGTCGA | 3.87
AGGGAATTTCTAGGTTTGATCTTTGCCCTAGCCTAGGGAGATTAGAGTATCGGTCGA | 6.85
CTCTGTGCTCCCAGTTCCCTCATTAGTAACGCCTAGGGAGATTAGAGTATCGGTCGA | 1.33
GATGCTAGGTTTGTGAGTCCAAAGGTCAGCGCCTAGGGAGATTAGAGTATCGGTCGA | 9.14
ACTTTGACCTTGTTTTCAATGACTACCTGTGCCTAGGGAGATTAGAGTATCGGTCGA | 1.84
TCCCTATGTTGTCCCTGCCCTTTGTCCAGGGCCTAGGGAGATTAGAGTATCGGTCGA | 3.89
TTAGCAGATAAATCTAGGCCTAGGCATTGAGCCTAGGGAGATTAGAGTATCGGTCGA | -0.468
GAATCACTCACTGACCTCTTTTGGATTTTTGCCTAGGGAGATTAGAGTATCGGTCGA | 1.73
AGGATGGGCCATGACCTTTACCCCCATTTGGCCTAGGGAGATTAGAGTATCGGTCGA | 7.65
CCCTCTGAGTGTTTGACCTTTCACCCAGAAGCCTAGGGAGATTAGAGTATCGGTCGA | 6.42
GTCAAATCACTGAAGCGACCCCTCGAGGCAGCCTAGGGAGATTAGAGTATCGGTCGA | 1.42
TCTCGCTGCTTCGGCCTTTGACCTCGTGATGCCTAGGGAGATTAGAGTATCGGTCGA | 6.52
CAGTTTGAAATTAGGCAATATGAGTAGAGCGCCTAGGGAGATTAGAGTATCGGTCGA | -0.693

Sequence | binding signal [log2 normalized intensity]
TGGACTTTGAACCTCTCTTCTTTTTCGTCTGCCTAGGGAGATTAGAGTATCGGTCGA | 6.71
CTGGACTTTCCTTTGTTGGGAGACTTTTTAGCCTAGGGAGATTAGAGTATCGGTCGA | 1.63
CAAACAGACCTCCCCCAACTTACTTAGTGGGCCTAGGGAGATTAGAGTATCGGTCGA | 1.85
CGGGTATGTGGGGCGTGTGTTAGACTTTGGGCCTAGGGAGATTAGAGTATCGGTCGA | 4.22
CAAACAGCTTAGGGTTCAAACTCCAGCTCTGCCTAGGGAGATTAGAGTATCGGTCGA | 3.29
CATGGGCTGTCACCTTTACCCCCACTCTCCGCCTAGGGAGATTAGAGTATCGGTCGA | 4.46
TGAGCAGGCAGTGTCACAGAAATCATGTAGGCCTAGGGAGATTAGAGTATCGGTCGA | 0.722
GACTCAGAAAAATATGTGGACTTCAAAGGTGCCTAGGGAGATTAGAGTATCGGTCGA | 1.29
GGGCTGGAACACAAAGAAAGCCAAAGTTCAGCCTAGGGAGATTAGAGTATCGGTCGA | 2.41
CTGGCAGCACCTGAAGAATTTGGACTTTGCGCCTAGGGAGATTAGAGTATCGGTCGA | 7.7
GGACCGCAGGGGGCTCCCGGACCCTGACTCGCCTAGGGAGATTAGAGTATCGGTCGA | 0.458
CACTGAGATAAAAATGGCCAAAGGTTGCCAGCCTAGGGAGATTAGAGTATCGGTCGA | 2.09
AAGGTTGGTTTTTGGAGACAGGAGTAGTCAGCCTAGGGAGATTAGAGTATCGGTCGA | 1.3
AGTATCATGTTGGCATTCCAGGATGAAGGAGCCTAGGGAGATTAGAGTATCGGTCGA | 0.674
TTTGCCAAAGCATAGCAAGAGTGACCTTTGGCCTAGGGAGATTAGAGTATCGGTCGA | 6.6
ACCCCACGGAGCTGCCTCACATGAGCTAGAGCCTAGGGAGATTAGAGTATCGGTCGA | -0.873
TGAGACATTTTGTCTTTTCTCCCCTGACTAGCCTAGGGAGATTAGAGTATCGGTCGA | 2.63
CACAAGCTGGGTCAACATCAGCCCTCCTAGGCCTAGGGAGATTAGAGTATCGGTCGA | 1.49
TCAAAGGTCAGAAAAAGCTGACGCCCCACCGCCTAGGGAGATTAGAGTATCGGTCGA | 3.28
CGCCGGGCGCCGCTCTGAGTGACCTTTCACGCCTAGGGAGATTAGAGTATCGGTCGA | 4.57
AGTTTGACTCCAAAGGGCTGGAGACTGAGTGCCTAGGGAGATTAGAGTATCGGTCGA | -0.509
CTACAGGGTATGAATTTAACCTTTGCTCTCGCCTAGGGAGATTAGAGTATCGGTCGA | 6.87

Sequence | binding signal [log2 normalized intensity]
CCCGCCTTTGACACAGGCGACCTTCGCTCGGCCTAGGGAGATTAGAGTATCGGTCGA | 5.17
CTGGTGTAGTGGGGAGGGCATGGACTTTGGGCCTAGGGAGATTAGAGTATCGGTCGA | 5.45
GTCTGTTGACCTTTGGCCAAGGGCAGTGTTGCCTAGGGAGATTAGAGTATCGGTCGA | 6.71
AACTGTACTTTGGACTGGGGACCTGGTCTGGCCTAGGGAGATTAGAGTATCGGTCGA | 4.13
CCCTCAGCAACTGCAAGGCTGACCCGTGAAGCCTAGGGAGATTAGAGTATCGGTCGA | 1.4
CTTCAAAGGAGTGGAGGAAGGAAGAAGTGTGCCTAGGGAGATTAGAGTATCGGTCGA | 0.537
ATCAAGGATTTTTTCTTGGACTTTGGTCATGCCTAGGGAGATTAGAGTATCGGTCGA | 8.1
GAGCACTCATTCCTATTCGGTGCTGACCTTGCCTAGGGAGATTAGAGTATCGGTCGA | 3.47
ACAGCCTTTTGAGTTTCTACCATAGACCCTGCCTAGGGAGATTAGAGTATCGGTCGA | 1.05
ACCACATTCTCACCACTAGGAAACTGACCTGCCTAGGGAGATTAGAGTATCGGTCGA | 3.23
ACACACAATAAGGACTTTGGACCGTCTTGTGCCTAGGGAGATTAGAGTATCGGTCGA | 7.27
TACTCATGTGGTCCTAAGACTAACCTTTGAGCCTAGGGAGATTAGAGTATCGGTCGA | 6.33
ATTCCAAGAAGAGCCAATAGTACACATCAAGCCTAGGGAGATTAGAGTATCGGTCGA | -0.572
ACTACCTCTTTAGGCTGGACTCTGACCCATGCCTAGGGAGATTAGAGTATCGGTCGA | 6.75
ACGTGGCAATCATTCTGTCTGCCTTCAGGCGCCTAGGGAGATTAGAGTATCGGTCGA | -0.947
GTGACCTTTGACCTCTGGCCTTTGCAGTTAGCCTAGGGAGATTAGAGTATCGGTCGA | 8.21
GGGTATGAATTTAACCTTTGCTCTCTGAAAGCCTAGGGAGATTAGAGTATCGGTCGA | 5.68
TGTCCCTCCTGACCTTTGGACTTGATAGAGGCCTAGGGAGATTAGAGTATCGGTCGA | 9.11
ATGCCCCTCCCAGGGACACATGCCCCTTCCGCCTAGGGAGATTAGAGTATCGGTCGA | 5.44
TCAGCCTTAACTCAAAAGGCCAAAGTCCAAGCCTAGGGAGATTAGAGTATCGGTCGA | 8.38
